Results published in PubChem BioAssay (NCATS).
Values joined by “and” are separate entries in the source; they are usually repeats but may differ in a detail not shown here. Equal entries are not always repeated. Results filed as inconclusive are left out. Active and inactive are the calls of the source. Unless noted, calls follow the shape of the dose curve; as a rule, active = well fitted curve in the direction sought with a large enough effect; inconclusive = small, poorly fitted or top-dose-only effect, or another doubt; inactive = no such curve, though single readings can be large; an effect the other way counts as inactive or inconclusive.

How the values were obtained:
[1] = target: Protein phosphatase 1D (Homo sapiens) (UniProt O15297); test: RapidFire Mass Spectrometry qHTS Assay for Modulators of WT P53-Induced Phosphatase 1 (WIP1) (AID 1347424);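 also: amount of dephosphorylated VEPPL-S-QETFS peptide product formed by WIP1; series mostly up to about 63 µM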
Protein phosphatase 1D (Homo sapiens), sequence (O15297 whole entry, looked up): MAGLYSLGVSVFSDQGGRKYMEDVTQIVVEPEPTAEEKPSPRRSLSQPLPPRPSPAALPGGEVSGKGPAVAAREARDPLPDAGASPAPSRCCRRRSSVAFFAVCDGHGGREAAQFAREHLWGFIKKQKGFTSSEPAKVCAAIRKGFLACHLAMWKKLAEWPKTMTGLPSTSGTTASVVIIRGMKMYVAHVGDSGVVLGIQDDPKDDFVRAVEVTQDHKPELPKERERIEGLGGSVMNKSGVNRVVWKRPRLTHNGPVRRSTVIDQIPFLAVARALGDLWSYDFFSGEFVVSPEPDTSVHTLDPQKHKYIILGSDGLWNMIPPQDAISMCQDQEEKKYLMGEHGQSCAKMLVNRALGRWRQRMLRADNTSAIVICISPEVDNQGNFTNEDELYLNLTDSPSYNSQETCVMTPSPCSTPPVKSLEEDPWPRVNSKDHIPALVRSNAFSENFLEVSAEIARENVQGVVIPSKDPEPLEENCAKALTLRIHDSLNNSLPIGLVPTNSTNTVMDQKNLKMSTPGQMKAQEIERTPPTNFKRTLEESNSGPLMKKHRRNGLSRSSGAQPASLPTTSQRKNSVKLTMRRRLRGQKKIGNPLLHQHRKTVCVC
Method in brief: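 10 nM WIP1 + cpd, 1 h RT; + 2 uM VEPPL-pS-QETFS, 5 min RT; stop 0.5% formic acid; labelled product standard 1 uM; RapidFire MS. Buffer 50 mM Tris pH 7.5, 30 mM MgCl2, 1 mM TCEP.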

[2] = target: Protein phosphatase 1D (Homo sapiens) (UniProt O15297); test: Rhodamine-PBP qHTS Assay for Modulators of WT P53-Induced Phosphatase 1 (WIP1) (AID 1347425)
Method in brief: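 The read-out is the change in Rhodamine-PBP fluorescence (f1 - f0, ex 525/em 598 nm) as Pi is released, read each minute for 11 min. Final reaction: 5 nM WIP1, 10 uM phosphopeptide VEPPL-pS-QETFS, 10 uM Rh-PBP, 50 mM Tris-HCl pH 7.5, 30 mM MgCl2. Compound was preincubated with enzyme for 1 hour at room temperature.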

[3] = Primary qHTS for inhibitors of La Crosse Virus (LACV) - induced cell death in SH-SY5Y cells (AID 1508616);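 also: top concentration of the series differs between compounds; higher means more rescue of cells from virus-induced death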
Method in brief: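 Readout was luminescence from ATPLite 1step added after a 6-day LACV infection (0.01 MOI) of SH-SY5Y cells that had received pin-transferred compound 24 hr after seeding.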

[4] = target: Calcium and integrin-binding protein 1 (Homo sapiens) (UniProt Q99828); test: Primary qHTS for Identification of Calcium Integrin Binding Protein 1 (CIB1) Competitor (AID 1508620);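 also: GST tagged CIB1 binding a fluorescein labelled alphaIIb integrin peptide tracer; top concentration of the series differs between compounds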
Calcium and integrin-binding protein 1 (Homo sapiens), sequence (Q99828 whole entry, looked up): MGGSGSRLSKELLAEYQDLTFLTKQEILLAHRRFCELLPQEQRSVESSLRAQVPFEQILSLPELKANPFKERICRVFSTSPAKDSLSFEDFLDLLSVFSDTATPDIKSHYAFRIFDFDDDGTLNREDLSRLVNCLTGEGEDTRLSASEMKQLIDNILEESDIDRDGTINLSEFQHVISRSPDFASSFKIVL
Method in brief: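 CIB1-GST (1 uM final) and compound incubated 15 min at room temperature before adding FITC-alphaIIb peptide tracer (100 nM final). Competition for binding read by fluorescence polarization (ex 480, em 540) after another 15 min at room temperature.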

[5] = A High-Content qHTS Against Drug Library for the Identification of Small Molecules that Inhibit DYT1 Early Onset Primary Dystonia-Associated Cell Pathology (AID 1645839; calls by dose curve; also: series mostly up to about 46 µM)
Method in brief: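 In this high-content image screen, delE TorsinA mislocalization in inducible Flp-In 293 cells is scored as %pathology, with cell count serving as the counterscreen. Compound exposure lasts 48 h under tetracycline induction in reduced-serum medium.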

[6] = target: Cytochrome P450 2C9 (Homo sapiens) (UniProt P11712); test: Cytochrome P450 family 2 subfamily C member 9 (CYP2C9) small molecule antagonists: luciferase biochemical (cell-free) qHTS assay (AID 1645842; active = well fitted curve in the direction sought with a large enough effect in the repeat runs; an effect the other way counts as inactive or inconclusive; also: nearly all actives have a fitted effect of over 55% in size; also: potency is read from the fitted curve at half-maximal effect)
Cytochrome P450 2C9 (Homo sapiens), sequence (P11712 whole entry, looked up): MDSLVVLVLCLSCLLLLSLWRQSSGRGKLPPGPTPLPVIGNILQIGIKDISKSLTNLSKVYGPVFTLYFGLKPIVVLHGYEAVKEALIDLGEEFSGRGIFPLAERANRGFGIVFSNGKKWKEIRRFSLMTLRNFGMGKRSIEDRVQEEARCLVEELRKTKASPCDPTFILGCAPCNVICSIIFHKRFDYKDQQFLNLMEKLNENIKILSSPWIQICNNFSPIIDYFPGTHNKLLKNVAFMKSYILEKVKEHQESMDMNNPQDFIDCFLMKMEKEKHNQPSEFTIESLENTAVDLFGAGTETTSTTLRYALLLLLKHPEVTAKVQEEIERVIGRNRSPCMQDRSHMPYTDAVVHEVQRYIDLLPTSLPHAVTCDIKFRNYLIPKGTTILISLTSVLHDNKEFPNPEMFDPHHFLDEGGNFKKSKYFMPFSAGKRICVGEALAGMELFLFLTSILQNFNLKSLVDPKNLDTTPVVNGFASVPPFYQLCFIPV
Method in brief: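 Luminescence, after 20 min with luciferin detection reagent, reflected CYP2C9 turnover during a 1 h NADPH-driven reaction at 37C. Enzyme-substrate mix contained 0.4% bovine serum albumin and was preincubated with compound 10 min at room temperature.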

[7] = Primary qHTS for inhibitors of nuclear receptor binding SET domain protein 2 (NSD2) in an isogenic RCH-ACV NSD2 p.E1099K mutant (9B) (AID 1645876); also: nearly all actives have a fitted effect of over 70% in size; also: potency is read from the fitted curve at half-maximal effect
[8] = Primary qHTS for inhibitors of nuclear receptor binding SET domain protein 2 (NSD2) in an RCH-ACV wild type WT cells (2C) (AID 1645877); also: nearly all actives have a fitted effect of over 70% in size; also: potency is read from the fitted curve at half-maximal effect
[9] = target: Cytochrome P450 2D6 (Homo sapiens) (UniProt P10635); test: Cytochrome P450 family 2 subfamily D member 6 (CYP2D6) small molecule antagonists: luciferase biochemical (cell-free) qHTS assay (AID 1645840; active = well fitted curve in the direction sought with a large enough effect in the repeat runs; an effect the other way counts as inactive or inconclusive; also: nearly all actives have a fitted effect of over 55% in size; also: potency is read from the fitted curve at half-maximal effect)
Cytochrome P450 2D6 (Homo sapiens), sequence (P10635 whole entry, looked up): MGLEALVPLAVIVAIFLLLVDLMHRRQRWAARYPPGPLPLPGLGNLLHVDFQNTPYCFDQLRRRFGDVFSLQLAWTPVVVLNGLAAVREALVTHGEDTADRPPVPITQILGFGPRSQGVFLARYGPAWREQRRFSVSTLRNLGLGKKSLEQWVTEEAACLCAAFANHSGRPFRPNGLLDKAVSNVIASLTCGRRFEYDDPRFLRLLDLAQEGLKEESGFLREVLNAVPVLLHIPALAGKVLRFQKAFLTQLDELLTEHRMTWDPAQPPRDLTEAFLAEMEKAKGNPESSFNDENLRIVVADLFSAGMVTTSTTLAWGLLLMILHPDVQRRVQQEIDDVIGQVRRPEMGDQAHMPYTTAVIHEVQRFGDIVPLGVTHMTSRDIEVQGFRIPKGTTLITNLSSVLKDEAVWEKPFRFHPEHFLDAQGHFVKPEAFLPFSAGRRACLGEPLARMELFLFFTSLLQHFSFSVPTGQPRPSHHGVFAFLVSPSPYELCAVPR
Method in brief: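 P450-Glo luminescent screen: recombinant CYP2D6 enzyme–proluciferin substrate mix preincubated with compound 10 min at room temperature, then NADPH regeneration added for 1 h at room temperature. Detection reagent added for 20 min; luciferin light read as relative luminescence units.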

[10] = Primary qHTS for small molecule stabilizers of the endoplasmic reticulum resident proteome: Secreted ER Calcium Modulated Protein (SERCaMP) assay (AID 1508630)
Method in brief: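 GLuc-SERCaMP-expressing SH-SY5Y cells, pretreated 16 h with compound, are challenged with thapsigargin to empty ER calcium stores; after 4 h, coelenterazine is added directly to the medium and luminescence is imaged.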

[11] = target: Cytochrome P450 3A4 (Homo sapiens) (UniProt P08684); test: Cytochrome P450 family 3 subfamily A member 4 (CYP3A4) small molecule antagonists: luciferase qHTS assay (AID 1645841; active = well fitted curve in the direction sought with a large enough effect in the repeat runs; an effect the other way counts as inactive or inconclusive; also: nearly all actives have a fitted effect of over 45% in size)
Cytochrome P450 3A4 (Homo sapiens), sequence (P08684 whole entry, looked up): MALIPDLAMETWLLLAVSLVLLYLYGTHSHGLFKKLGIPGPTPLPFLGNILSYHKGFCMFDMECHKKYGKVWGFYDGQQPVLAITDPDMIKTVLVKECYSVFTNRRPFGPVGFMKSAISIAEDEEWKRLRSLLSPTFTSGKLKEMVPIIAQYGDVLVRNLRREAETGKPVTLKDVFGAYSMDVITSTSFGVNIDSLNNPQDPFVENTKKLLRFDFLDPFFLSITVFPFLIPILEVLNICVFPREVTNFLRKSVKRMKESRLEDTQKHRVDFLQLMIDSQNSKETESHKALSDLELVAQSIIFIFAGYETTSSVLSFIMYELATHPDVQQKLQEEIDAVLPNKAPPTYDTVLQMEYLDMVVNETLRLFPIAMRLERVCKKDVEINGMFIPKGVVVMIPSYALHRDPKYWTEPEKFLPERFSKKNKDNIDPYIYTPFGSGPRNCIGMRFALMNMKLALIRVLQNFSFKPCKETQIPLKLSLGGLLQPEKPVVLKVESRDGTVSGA
Method in brief: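 Luminescent CYP3A4 activity readout: compounds plus enzyme-substrate mix 10 min at room temperature, reaction started with NADPH regenerating system for 1 h, stopped with detection reagent, read after 20 min. Ketoconazole served as control.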

[12] = target: Rap guanine nucleotide exchange factor 3 (Homo sapiens) (UniProt O95398); test: Confirmatory qHTS for antagonist of cAMP-regulated guanine nucleotide exchange factor 3 (EPAC1) (AID 1645880); also: nearly all actives have a fitted effect of over 55% in size
Rap guanine nucleotide exchange factor 3 (Homo sapiens), sequence (O95398 whole entry, looked up): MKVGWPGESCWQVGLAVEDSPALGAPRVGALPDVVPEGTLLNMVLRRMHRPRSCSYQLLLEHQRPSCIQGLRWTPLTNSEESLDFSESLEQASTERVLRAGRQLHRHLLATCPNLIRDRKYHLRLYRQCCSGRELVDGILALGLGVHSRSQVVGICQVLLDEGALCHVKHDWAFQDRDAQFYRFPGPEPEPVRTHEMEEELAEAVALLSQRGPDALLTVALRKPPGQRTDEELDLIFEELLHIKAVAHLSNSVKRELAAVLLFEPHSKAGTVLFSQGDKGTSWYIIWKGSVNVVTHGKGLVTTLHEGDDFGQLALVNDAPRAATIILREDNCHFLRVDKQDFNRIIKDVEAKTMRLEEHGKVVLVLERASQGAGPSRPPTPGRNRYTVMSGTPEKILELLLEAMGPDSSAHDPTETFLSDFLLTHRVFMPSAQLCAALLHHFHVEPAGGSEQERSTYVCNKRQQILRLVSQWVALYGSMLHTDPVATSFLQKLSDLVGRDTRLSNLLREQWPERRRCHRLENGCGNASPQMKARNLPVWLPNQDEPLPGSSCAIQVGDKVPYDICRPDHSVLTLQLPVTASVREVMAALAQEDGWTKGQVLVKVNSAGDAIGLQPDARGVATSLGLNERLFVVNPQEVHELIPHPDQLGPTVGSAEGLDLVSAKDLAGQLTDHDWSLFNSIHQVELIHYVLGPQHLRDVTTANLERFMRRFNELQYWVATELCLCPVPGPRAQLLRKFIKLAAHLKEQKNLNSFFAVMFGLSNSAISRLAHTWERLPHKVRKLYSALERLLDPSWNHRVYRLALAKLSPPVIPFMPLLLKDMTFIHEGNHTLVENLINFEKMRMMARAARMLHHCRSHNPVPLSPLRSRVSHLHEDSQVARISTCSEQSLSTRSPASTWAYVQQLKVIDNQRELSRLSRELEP
Method in brief: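 Nucleotide exchange uses 100 nM EPAC1, 250 nM RAP1B-BODIPY-GDP and 50 uM GDP, with compounds in a concentration-titration series. After 5 min at room temperature, fluorescence (480 nm ex/540 nm em) is read every 5 min for 30 min. Data are normalized to control ATA and DMSO.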

Measured: Potency

CC(=O)NO
not listed: [9] | [10] | [11] | [12]
inactive: all other assays above

C[C@@H](O)[C@H]1C(=O)N2C(C(=O)O)=C([C@H]3CCCO3)S[C@H]12
not listed: [10] | [11] | [12]
inactive: all other assays above

COc1ccc2c(c1)c1c3n2CCN(C)C3=NCC1
not listed: [4] | [9] | [11] | [12]
inactive: all other assays above

C/C=C/c1ccc(O)c(OC)c1
active: [6] 2.19 µM
inactive: [1] | [2] | [3] | [5] | [9]

OC[C@H]1O[C@@H]2O[C@H]3[C@H](O)[C@@H](O)[C@@H](O[C@H]4[C@H](O)[C@@H](O)[C@@H](O[C@H]5[C@H](O)[C@@H](O)[C@@H](O[C@H]6[C@H](O)[C@@H](O)[C@@H](O[C@H]7[C@H](O)[C@@H](O)[C@@H](O[C@H]8[C@H](O)[C@@H](O)[C@@H](O[C@H]1[C@H](O)[C@H]2O)O[C@@H]8CO)O[C@@H]7CO)O[C@@H]6CO)O[C@@H]5CO)O[C@@H]4CO)O[C@@H]3CO
not listed: [4] | [11] | [12]
inactive: all other assays above

CCOC(=O)[C@@](C)(N)Cc1ccc(O)c(O)c1
active: [9] 7.76 µM
inactive: [1] | [2] | [3] | [5] | [6]

CCCCN=C(N)N=C(N)N
inactive: [1] | [2] | [3] | [5]

CCCCC(CC)COC(=O)c1ccc(N(C)C)cc1 (centres undefined)
active: [6] 13.8 µM and 13.5 µM
not listed: [4] | [9] | [11] | [12]
inactive: all other assays above

O=C1C(=O)c2ccccc2C(O)=C1C1CCC(c2ccc(Cl)cc2)CC1 (centres undefined)
not listed: [3] | [12]
inactive: all other assays above

CC(C)CCCC(C)N (centres undefined)
not listed: [4] | [11] | [12]
inactive: all other assays above

O=[N+]([O-])c1ccc(/C=N\O)o1
inactive: [1] | [2] | [3] | [5] | [6] | [8]

O=C(N/N=C/c1ccc([N+](=O)[O-])o1)c1ccc(O)cc1
inactive: [1] | [2] | [3] | [10]
active: [7] 5.96 µM | [8] 8.41 µM

Cn1c(=O)c2[nH]c(Br)nc2n(C)c1=O
not listed: [4] | [11] | [12]
inactive: all other assays above

CCCCCCCCNC(C)C(O)c1ccc(SC(C)C)cc1 (centres undefined)
active: [9] 1.38 µM and 8.49 µM | [7] 10.6 µM | [8] 7.5 µM
inactive: [1] | [2] | [3] | [10] | [6]

C[N+]1(CC2COC(c3ccccc3)(C3CCCCC3)O2)CCCCC1 (centres undefined)
active: [9] 1.55 µM | [7] 21.1 µM | [8] 21.1 µM
not listed: [4] | [11] | [12]
inactive: all other assays above

CC(C)Nc1cccnc1N1CCN(C(=O)c2cc3cc(NS(C)(=O)=O)ccc3[nH]2)CC1
inactive: [1] | [2] | [3] | [5]
active: [6] 1.95 µM

CCOc1ccc(NC(C)=O)cc1
not listed: [4] | [11] | [12]
inactive: all other assays above

COc1cc(NS(=O)(=O)c2ccc(N)cc2)ncn1
inactive: [1] | [2] | [3] | [5] | [9] | [6]

N#CCC(=O)NN
inactive: [1] | [2] | [3] | [5] | [9] | [6] | [7]

C=C[C@H]1CN2CC[C@H]1C[C@H]2[C@H](O)c1ccnc2ccc(OC)cc12
inactive: [1] | [2] | [3] | [5] | [6]

COc1ccc(C(=O)c2ccccc2)c(O)c1
inactive: [1] | [2] | [3] | [10] | [5] | [9] | [12]

CCOc1ccccc1OCCN[C@H](C)Cc1ccc(OC)c(S(N)(=O)=O)c1
inactive: [1] | [2] | [3] | [5] | [6] | [7] | [8]

CCCN(CCC)S(=O)(=O)c1ccc(C(=O)O)cc1
not listed: [4] | [10] | [11] | [12]
inactive: all other assays above

CCc1ccc(C(=O)C(C)CN2CCCCC2)cc1 (centres undefined)
inactive: [1] | [2] | [3] | [10] | [5] | [6]
active: [9] 0.871 µM | [8] 23.7 µM

CC(C)Cc1ccc(CC(=O)O)cc1
inactive: [1] | [2] | [3] | [10] | [5] | [9] | [6]
